A number with no mark means an inactive call. Records with an inconclusive call do not appear. Entries that show only a call come without a potency. More than one record can exist for a structure, and the calls need not agree. The source made the active and inactive calls. Calls follow the shape of the dose curve; as a rule, active = well fitted curve in the direction sought with a large enough effect in the repeat runs; inconclusive = weak or mixed curves; inactive = no such curve, though single readings can be large; an effect the other way counts as inactive or inconclusive.
What was measured:
[1] = qHTS RealTime-Glo MT Cell Viability Assay in HEK293 cells - 16 hour (AID 1224872); also: nearly all actives have a fitted effect of over 50% in size; also: potency is read from the fitted curve at half-maximal effect
Outline: (§1)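 HEK293 cells seeded with NanoLuc/prosubstrate reagent, rested 5 h at 37 C, then dosed and kept at 37 C up to 40 h. Nonlytic real-time luminescence from viable cells read at 0, 8, 16, 24, 32 and 40 h.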

[2] = qHTS RealTime-Glo MT Cell Viability Assay in HepG2 cells - 8 hour (AID 1224873); also: nearly all actives have a fitted effect of over 55% in size
Outline: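 HepG2 cells (600/well) mixed with RealTime-Glo MT reagent, settled 5 h at 37 C/5% CO2 before compound addition. Nonlytic NanoLuc luminescence from viable-cell prosubstrate reduction read repeatedly during 40 h treatment at 37 C.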

[3] = qHTS RealTime-Glo MT Cell Viability Assay in HEK293 cells - 40 hour (AID 1224874); conditions: RealTime-Glo luminescence; max response: active compounds read low; also: nearly all actives have a fitted effect of over 50% in size; also: potency is read from the fitted curve at half-maximal effect
Outline: (§2)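 Real-time viability in HEK293: signal arises when living cells convert a prosubstrate for NanoLuc in the medium, so luminescence tracks viable cell number. Compound (23 nL, DMSO) added 5 h post-seeding; kinetic reads at 0–40 h, 37 C.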

[4] = A CellTox Green Cytotoxicity Assay to monitor cytotoxicity in HEK293 cells - 24 hour (AID 1224875); also: series mostly up to about 77 µM; nearly all actives have a fitted effect of over 45% in size
Outline: (§3)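 Cells (HEK293, 600/well) and dye reagent are dispensed together. After 5 h at 37 C, 23 nL compound is pinned in. Plates stay at 37 C for 40 h with fluorescence read at 0h, 8h, 16h, 24h, 32h and 40h.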

[5] = A CellTox Green Cytotoxicity Assay to monitor cytotoxicity in HepG2 cells - 16 hour (AID 1224876); also: nearly all actives have a fitted effect of over 45% in size
Outline: (§4)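 Cells and non-lytic dye reagent are dispensed together (600 HepG2 cells/well) and incubated 5 h before DMSO compound transfer. Kinetic fluorescence is then recorded in the same wells during 40 h at 37 C.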

[6] = qHTS RealTime-Glo MT Cell Viability Assay in HepG2 cells - 32 hour (AID 1224877); also: nearly all actives have a fitted effect of over 55% in size
Outline: (§5)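 HepG2 cells (600/well) were dispensed with RealTime-Glo reagents, incubated 5 h at 37 °C, then treated with compounds in DMSO for up to 40 h. Nonlytic NanoLuc luminescence reflecting viable cells was read at each stated time point.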

[7] = A CellTox Green Cytotoxicity Assay to monitor cytotoxicity in HepG2 cells - 24 hour (AID 1224878); also: nearly all actives have a fitted effect of over 45% in size
Outline: as §4

[8] = A CellTox Green Cytotoxicity Assay to monitor cytotoxicity in HepG2 cells - 40 hour (AID 1224879); also: nearly all actives have a fitted effect of over 40% in size; also: potency is read from the fitted curve at half-maximal effect
Outline: as §4

[9] = qHTS RealTime-Glo MT Cell Viability Assay in HEK293 cells - 0 hour (AID 1224880); also: top concentration of the series differs between compounds; nearly all actives have a fitted effect of over 45% in size
Outline: as §2

[10] = A CellTox Green Cytotoxicity Assay to monitor cytotoxicity in HEK293 cells - 32 hour (AID 1224881); also: nearly all actives have a fitted effect of over 40% in size
Outline: as §3

[11] = A CellTox Green Cytotoxicity Assay to monitor cytotoxicity in HepG2 cells - 0 hour (AID 1224882); also: nearly all actives have a fitted effect of over 35% in size
Outline: as §4

[12] = A CellTox Green Cytotoxicity Assay to monitor cytotoxicity in HepG2 cells - 32 hour (AID 1224883); also: nearly all actives have a fitted effect of over 50% in size; also: potency is read from the fitted curve at half-maximal effect
Outline: as §4

[13] = A CellTox Green Cytotoxicity Assay to monitor cytotoxicity in HEK293 cells - 8 hour (AID 1224884); also: nearly all actives have a fitted effect of over 35% in size
Outline: as §3

[14] = qHTS RealTime-Glo MT Cell Viability Assay in HepG2 cells - 16 hour (AID 1224885); also: nearly all actives have a fitted effect of over 50% in size
Outline: as §5

[15] = qHTS RealTime-Glo MT Cell Viability Assay in HEK293 cells - 24 hour (AID 1224886); also: nearly all actives have a fitted effect of over 50% in size; also: potency is read from the fitted curve at half-maximal effect
Outline: as §1

[16] = qHTS RealTime-Glo MT Cell Viability Assay in HEK293 cells - 8 hour (AID 1224887); also: nearly all actives have a fitted effect of over 50% in size; also: potency is read from the fitted curve at half-maximal effect
Outline: as §2

[17] = A CellTox Green Cytotoxicity Assay to monitor cytotoxicity in HEK293 cells - 16 hour (AID 1224888); also: nearly all actives have a fitted effect of over 35% in size
Outline: as §3

[18] = A CellTox Green Cytotoxicity Assay to monitor cytotoxicity in HepG2 cells - 8 hour (AID 1224890); also: nearly all actives have a fitted effect of over 45% in size
Outline: as §4

[19] = qHTS assay to identify small molecule antagonists of the estrogen receptor alpha (ER-alpha) signaling pathway using the BG1 cell line in the presence of 0.1 nM 17-beta-estradiol - cell viability counter screen (AID 1259241); also: nearly all actives have a fitted effect of over 40% in size
Outline: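 Viability in VM7Luc4E2 cells after 22 hr compound exposure under 0.1 nM 17beta-estradiol stimulation, by CellTiter-Fluor.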

[20] = qHTS RealTime-Glo MT Cell Viability Assay in HepG2 cells - 0 hour (AID 1224889); also: nearly all actives have a fitted effect of over 50% in size
Outline: as §5

## Cc1ccc(OP(=O)(Oc2ccccc2)Oc2ccccc2)cc1
[1]
  Potency: inactive
[2]
  Potency: inactive
[3]
  max response: -19.8%
[4]
  Potency: inactive
[5]
  Potency: inactive
[6]
  Potency: inactive
[7]
  Potency: inactive
[8]
  Potency: inactive
[9]
  Potency: inactive
[10]
  Potency: inactive
[11]
  Potency: inactive
[12]
  Potency: inactive
[13]
  Potency: inactive
[14]
  Potency: inactive
[15]
  Potency: inactive
[16]
  Potency: inactive
[17]
  Potency: inactive
[18]
  Potency: inactive
[19]
  Potency: inactive

## O=C/C(Cl)=C(/Cl)C(=O)O
[1]
  Potency: inactive
[2]
  Potency: inactive
[3]
  max response: 20.3%
[4]
  Potency: inactive
[5]
  Potency: inactive
[6]
  Potency: inactive
[7]
  Potency: inactive
[8]
  Potency: 48.9 µM (active)
[9]
  Potency: inactive
[10]
  Potency: inactive
[11]
  Potency: inactive
[12]
  Potency: 54.9 µM (active)
[13]
  Potency: inactive
[14]
  Potency: inactive
[16]
  Potency: inactive
[20]
  Potency: inactive
[18]
  Potency: inactive
[19]
  Potency: inactive

## COc1ccc(N)cc1N
[1]
  Potency: 35.8 µM (active)
[2]
  Potency: inactive
[3]
  Potency: 50.5 µM (active)
  max response: -27.7%
[4]
  Potency: inactive
[5]
  Potency: inactive
[6]
  Potency: inactive
[7]
  Potency: inactive
[8]
  Potency: inactive
[9]
  Potency: inactive
[10]
  Potency: inactive
[11]
  Potency: inactive
[12]
  Potency: inactive
[13]
  Potency: inactive
[14]
  Potency: inactive
[15]
  Potency: 40.1 µM (active)
[16]
  Potency: 25.3 µM (active)
[17]
  Potency: inactive
[18]
  Potency: inactive

## c1ccc2c(c1)[nH]c1cnccc12
[1]
  Potency: inactive
[2]
  Potency: inactive
[3]
  max response: 0.679%
[4]
  Potency: inactive
[5]
  Potency: inactive
[6]
  Potency: inactive
[7]
  Potency: inactive
[8]
  Potency: inactive
[9]
  Potency: inactive
[10]
  Potency: inactive
[11]
  Potency: inactive
[12]
  Potency: inactive
[14]
  Potency: inactive
[15]
  Potency: inactive
[16]
  Potency: inactive
[17]
  Potency: inactive
[20]
  Potency: inactive
[18]
  Potency: inactive
[19]
  Potency: inactive

## CCOC(=O)OC1=C(c2cc(C)ccc2C)C(=O)NC12CCC(OC)CC2 (configuration not stated)
[1]
  Potency: inactive
[2]
  Potency: inactive
[3]
  max response: -0.185%
[4]
  Potency: inactive
[5]
  Potency: inactive
[6]
  Potency: inactive
[7]
  Potency: inactive
[8]
  Potency: inactive
[9]
  Potency: inactive
[10]
  Potency: inactive
[11]
  Potency: inactive
[12]
  Potency: inactive
[13]
  Potency: inactive
[14]
  Potency: inactive
[15]
  Potency: inactive
[16]
  Potency: inactive
[20]
  Potency: inactive
[18]
  Potency: inactive
[19]
  Potency: inactive

## NNC(=O)c1ccccc1
[1]
  Potency: inactive
[2]
  Potency: inactive
[3]
  max response: -4.85%
[4]
  Potency: inactive
[5]
  Potency: inactive
[6]
  Potency: inactive
[7]
  Potency: inactive
[8]
  Potency: inactive
[9]
  Potency: inactive
[10]
  Potency: inactive
[11]
  Potency: inactive
[12]
  Potency: inactive
[14]
  Potency: inactive
[15]
  Potency: inactive
[16]
  Potency: inactive
[17]
  Potency: inactive
[20]
  Potency: inactive
[18]
  Potency: inactive

## COCC(=O)N(c1c(C)cccc1C)[C@H](C)C(=O)OC
[1]
  Potency: inactive
[2]
  Potency: inactive
[3]
  max response: -0.139%
[4]
  Potency: inactive
[5]
  Potency: inactive
[6]
  Potency: inactive
[7]
  Potency: inactive
[8]
  Potency: inactive
[9]
  Potency: inactive
[10]
  Potency: inactive
[11]
  Potency: inactive
[12]
  Potency: inactive
[13]
  Potency: inactive
[14]
  Potency: inactive
[15]
  Potency: inactive
[16]
  Potency: inactive
[17]
  Potency: inactive
[20]
  Potency: inactive
[18]
  Potency: inactive
[19]
  Potency: inactive

## Cl/C=C\CCl
[1]
  Potency: inactive
[2]
  Potency: inactive
[3]
  max response: 11.8%
[4]
  Potency: inactive
[5]
  Potency: inactive
[6]
  Potency: inactive
[7]
  Potency: inactive
[8]
  Potency: inactive
[9]
  Potency: inactive
[10]
  Potency: inactive
[11]
  Potency: inactive
[12]
  Potency: inactive
[13]
  Potency: inactive
[14]
  Potency: inactive
[15]
  Potency: inactive
[16]
  Potency: inactive
[17]
  Potency: inactive
[20]
  Potency: inactive
[18]
  Potency: inactive
[19]
  Potency: inactive

## SCc1ccco1
[1]
  Potency: inactive
[2]
  Potency: inactive
[3]
  max response: -11.9%
[4]
  Potency: inactive
[5]
  Potency: inactive
[6]
  Potency: inactive
[7]
  Potency: inactive
[8]
  Potency: inactive
[9]
  Potency: inactive
[10]
  Potency: inactive
[11]
  Potency: inactive
[12]
  Potency: inactive
[13]
  Potency: inactive
[14]
  Potency: inactive
[15]
  Potency: inactive
[16]
  Potency: inactive
[17]
  Potency: inactive
[19]
  Potency: inactive

## Cc1ccc(C(=O)Cl)cc1
[1]
  Potency: inactive
[2]
  Potency: inactive
[3]
  max response: -5.57%
[4]
  Potency: inactive
[5]
  Potency: inactive
[6]
  Potency: inactive
[7]
  Potency: inactive
[8]
  Potency: inactive
[9]
  Potency: inactive
[10]
  Potency: inactive
[11]
  Potency: inactive
[12]
  Potency: inactive
[13]
  Potency: inactive
[14]
  Potency: inactive
[15]
  Potency: inactive
[16]
  Potency: inactive
[17]
  Potency: inactive
[20]
  Potency: inactive
[19]
  Potency: inactive

## Cc1cc(Cl)ccc1O[C@H](C)C(=O)O
[1]
  Potency: inactive
[2]
  Potency: inactive
[3]
  max response: -1.32%
[4]
  Potency: inactive
[5]
  Potency: inactive
[6]
  Potency: inactive
[7]
  Potency: inactive
[8]
  Potency: inactive
[9]
  Potency: inactive
[10]
  Potency: inactive
[11]
  Potency: inactive
[12]
  Potency: inactive
[13]
  Potency: inactive
[14]
  Potency: inactive
[15]
  Potency: inactive
[16]
  Potency: inactive
[20]
  Potency: inactive
[19]
  Potency: inactive

## C[C@@H](Oc1ccc(Cl)cc1Cl)C(=O)O
[1]
  Potency: inactive
[2]
  Potency: inactive
[3]
  max response: 0.534%
[4]
  Potency: inactive
[5]
  Potency: inactive
[6]
  Potency: inactive
[7]
  Potency: inactive
[8]
  Potency: inactive
[9]
  Potency: inactive
[10]
  Potency: inactive
[11]
  Potency: inactive
[12]
  Potency: inactive
[13]
  Potency: inactive
[14]
  Potency: inactive
[15]
  Potency: inactive
[16]
  Potency: inactive
[17]
  Potency: inactive
[20]
  Potency: inactive
[18]
  Potency: inactive
[19]
  Potency: inactive
